Assay results taken from ChEMBL document CHEMBL1961873, “Compounds: GSK PKIS; Assays: Nanosyn kinase panel” (2012).

target: Serine/threonine-protein kinase PAK 3 (Homo sapiens) (UniProt O75914); details: at 0.1 µM
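Further: mean percent inhibition of PAK3, measured in a screen of the GSK published kinase inhibitor set.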

Sequence of Serine/threonine-protein kinase PAK 3 (Homo sapiens) (O75914 whole entry, looked up): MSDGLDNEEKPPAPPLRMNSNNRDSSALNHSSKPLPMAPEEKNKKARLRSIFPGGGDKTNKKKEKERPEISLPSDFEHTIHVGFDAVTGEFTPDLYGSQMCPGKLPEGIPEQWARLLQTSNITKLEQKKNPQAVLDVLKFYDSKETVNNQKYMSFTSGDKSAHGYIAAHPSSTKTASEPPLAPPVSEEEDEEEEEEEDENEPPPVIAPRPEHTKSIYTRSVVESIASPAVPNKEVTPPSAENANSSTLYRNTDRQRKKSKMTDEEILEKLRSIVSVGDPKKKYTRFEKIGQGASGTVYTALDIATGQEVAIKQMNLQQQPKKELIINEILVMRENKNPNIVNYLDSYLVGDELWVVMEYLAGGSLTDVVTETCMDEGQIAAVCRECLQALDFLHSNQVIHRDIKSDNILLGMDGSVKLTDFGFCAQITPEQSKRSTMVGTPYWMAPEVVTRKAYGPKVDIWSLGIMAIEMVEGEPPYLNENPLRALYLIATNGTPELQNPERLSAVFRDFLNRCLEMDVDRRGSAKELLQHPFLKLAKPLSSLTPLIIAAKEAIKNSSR

Row | SMILES | inhibition [%]
1 | c1ccc(Nc2ncc(-c3ccccc3)o2)cc1 | 5.16
2 | CN(C)C(=O)O[C@H]1CN[C@H](C#Cc2cc3ncnc(Nc4ccc(OCc5cccc(F)c5)c(Cl)c4)c3s2)C1 | 2.53
3 | NS(=O)(=O)c1ccc(N/N=C2\C(=O)Nc3ccc(Cl)cc32)cc1 | 3.71
4 | O=C1Nc2ccccc2/C1=C/Nc1ccc2[nH]c(=O)[nH]c2c1 | 7.05
5 | CN1CCN(C(=O)c2ccc(NC(=O)Nc3ccc(N(C)c4ccnc(Nc5ccc(CS(C)(=O)=O)cc5)n4)cc3)cc2)CC1 | 1.85
6 | COc1ccc(-c2nn3ncccc3c2-c2ccnc(Nc3cccc(C(F)(F)F)c3)n2)cc1 | 3.37
7 | O=S(=O)(CCOCc1ccc(-c2ccc3ncnc(Nc4ccc(OCc5cccc(F)c5)c(Cl)c4)c3c2)o1)c1ccccc1 | 0.57
8 | COc1cccc(-n2ncc3c(N/N=C/c4ccc(S(C)(=O)=O)cc4)ncnc32)c1 | 0.46
9 | Cc1cc(O)cc(C)c1/C=C/c1cncc(C(=O)N(C)C)c1 | -0.76
10 | Cc1ccc2c(-c3ccnc(Nc4cccc(C(F)(F)F)c4)n3)c(-c3ccccc3)nn2n1 | 5.11
11 | CS(=O)(=O)CCNCc1nc(-c2ccc3ncnc(Nc4ccc(OCc5cccc(C(F)(F)F)c5)cc4)c3c2)cs1 | 2.76
12 | Cc1ccc(Nc2ccnc(Nc3cccc(C(N)=O)c3)n2)cc1O | 3.06
13 | CCS(=O)(=O)c1ccc(OC)c(Nc2ncc(-c3cccc(OC)c3)o2)c1 | 3.24
14 | COc1cc2ncnc(Nc3ccc(C)c(O)c3)c2cc1OC | 5.88
15 | COc1cc2ncnc(Nc3ccc4c(cnn4Cc4ccccc4)c3)c2cc1OC | 2.02
16 | NS(=O)(=O)c1cccc(-c2cc3ccncc3cc2OCc2ccccc2)c1 | 4.78
17 | Oc1cccc(-c2nc(-c3ccccc3)[nH]c2-c2ccncc2)c1 | 3.47

Row | SMILES | inhibition [%]
18 | NC(=O)c1sc(-n2cnc3ccccc32)cc1OCc1ccccc1Br | 4.83
19 | Cc1nc(-c2ccccc2)n2nc(NCCCN3CCOCC3)ncc12 | 1.98
20 | Cc1ccc(NC(=O)CC2CC2)cc1-c1ccc(C(=O)NCC2CC2)cc1 | 3.33
21 | NC(=O)c1cccc(Nc2nccc(Nc3cccc(F)c3)n2)c1 | 0.23
22 | Nc1nccc(C#Cc2cncnc2Nc2ccc(OCc3cccc(F)c3)c(Cl)c2)n1 | 0.29
23 | NS(=O)(=O)c1ccc(-c2cc3ccncc3cc2OCc2ccccc2)cc1 | 3.48
24 | CCS(=O)(=O)c1ccc(OC)c(Nc2nccc(N(C)c3ccc4c(C)n[nH]c4c3)n2)c1 | 5.97
25 | COc1cccc(-n2nc(C)c3c(N/N=C(\C)c4ccncc4)ncnc32)c1 | 0.46
26 | COC(=O)c1ccc2c(c1)C(=Cc1cc(Br)c(O)c(Br)c1)C(=O)N2 | 4.21
27 | COc1cccc(-n2ncc3c(N/N=C/c4ccc(C)cc4)ncnc32)c1 | 6.06
28 | NS(=O)(=O)c1ccc(Nc2cc(-c3cccc(O)c3)n[nH]2)cc1 | 6.66
29 | Cc1cc(-c2ccccn2)cc(C)c1/C=C/c1cncc(-c2nn[nH]n2)c1 | 4.9
30 | CCn1c(-c2nonc2N)nc2c(C#CC(C)(C)O)nc(OCCNC)cc21 | 3.16
31 | O=C(Nc1ccc(Oc2ccc3[nH]c(NC(=O)c4ccco4)nc3c2)cc1)Nc1cc(C(F)(F)F)ccc1F | -0.21
32 | Cc1ccc2c(-c3ccnc(Nc4ccc5c(c4)OCCO5)n3)c(-c3ccc(C(F)(F)F)cc3)nn2n1 | 2
33 | [O-][S+]1CCN(Cc2ccc(-c3ccc4ncnc(Nc5ccc(OCc6ccccc6)c(Cl)c5)c4c3)o2)CC1 | 0.99
